Assay results reported in PubChem BioAssay AID624305 (National Center for Advancing Translational Sciences (NCATS), 2012).
Records with an inconclusive call do not appear. Unmarked numbers belong to inactive results. Calls of active or inactive are those of the source. Calls follow the shape of the dose curve; as a rule, active = well fitted activation curve with a large enough effect; inconclusive = small, poorly fitted or top-dose-only effect; inactive = no such curve, though single readings can be large or run the other way.
Potency is read from the fitted curve at half-maximal effect.

Experiment: qHTS assay for re-activators of p53 using a Luc reporter: Hit Validation; also: nearly all actives have a fitted effect of over 75% in size; as to activation: 0% is about no effect
Details: p53-responsive luciferase reporter cells, luminescence, H1299 line expressing heat-sensitive Ala138Val p53; series mostly up to 46.1 µM; activation: at the top concentration
How it was run: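 Hit confirmation with a 1:5 dilution series, at 37 deg C for 24 hrs, in H1299 cells co-expressing temperature-sensitive p53-A138V and p53-responsive luciferase. Nocodazole served as control; luminescence read after 10 min with detection reagent.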
With `N#CC(Cc1ccccc1)(Cc1ccccc1)C(=O)NN` the “activation” value was -87.5%. With `c1ccc(-c2cn3nc(-c4ccccc4)cnc3n2)cc1` the Potency was 0.92 µM (active). In the case of `CC(Sc1nc(N)cc(=O)[nH]1)C(=O)NNC(=O)c1cccc(Cl)c1` (stereo not drawn), the “activation” value was -18.8%. In the case of `C/C(=N\NC(=O)c1cc(C)nc2ccccc12)c1ccccn1`, the Potency was 16.4 µM (active). In the case of `COc1cccc(-c2nc3cc(C)ccc3o2)c1`, the Potency was 0.411 µM (active). With `Cc1c(/C(O)=C2/C(=O)C(=O)N(CCN3CCOCC3)C2c2cccs2)cnn1-c1ccccc1` (stereo not drawn) the Potency was 8.2 µM (active). For `O=C(NC(=S)Nc1nc2ccccc2s1)c1ccco1`, the Potency was 0.58 µM (active). With `COc1ccc(C(=O)Nc2nnc(C(F)(F)F)s2)cc1` the Potency was 10.3 µM (active). In the case of `O=C(COc1ccc(F)cc1Cl)NC1CCCCCC1`, the Potency was 7.31 µM (active). In the case of `O=C(NNC(=O)c1cccnc1SCc1cccc([N+](=O)[O-])c1)c1ccccn1`, the “activation” value was 31.8%. With `COc1ccc(NC(=O)/C(Cl)=C(/Cl)S(=O)(=O)Cc2ccc(C)cc2)cn1` the “activation” value was -94.3%. In the case of `CCc1ccc2[nH]c(=O)c(CN(CCN(CC)CC)C(=O)NC3CCCCC3)cc2c1`, the “activation” value was 44.8%. For `Cc1ccc(-c2nnc(SCc3ccccc3F)o2)cc1`, the Potency was 1.3 µM (active). For `NS(=O)(=O)c1ccc(CCNCc2cccnc2)cc1`, the “activation” value was -16.7%. In the case of `CC(C)c1ccc(NC(=O)c2snc3ccc(Cl)cc23)cc1`, the Potency was 5.8 µM (active). With `O=C(/C=C/c1cnc2ccccc2n1)NC12CC3CC(CC(C3)C1)C2` the Potency was 9.2 µM (active). In the case of `CN(Cc1ccccc1)c1ncnc2ccc(Br)cc12`, the “activation” value was -21.4%. For `O=C(NC1CCCCC1)c1ccc(-c2ccccc2F)o1`, the Potency was 3.66 µM (active).
